Compound activity from PubChem.
Sampled rows, rich in hits. Any-hit rate of the full collection: about 2.8%.
Pol eta inh = DNA polymerase eta (human) inhibition; recombinant Pol eta, fluorescent DNA replication assay; Potency, µM (top dose mostly 114 µM), inactives show at the top dose activity change, negative = inhibition, actives largely listed as inhibitors; actives 1.2% (n = 390,000); AID 588591; further: potency means the concentration at half of the fitted maximal effect; on the % scale 0 is the no-effect control and ±100 the full control effect
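Pol eta at 10 nM preincubated with compounds 15 min at room temperature; reaction started with fluorescent substrate (50 nM final) and read kinetically at 0 and 10 min.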
PI5P4K alpha inh = inhibitors of human PI5P4K alpha | P48426 | PI5P4Kalpha enzyme, ADP-Glo luminescence, 60 min; hits give low values | max response, % | actives 1.2% (n = 330,000) | AID 652105; active means max response of -50% or lower; inconclusive means between -30% and -50%; inactive means -30% or higher; further: value at the top dose of about 77 µM; on the % scale 0 is the no-effect control and ±100 the full control effect
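Controls without substrate or without enzyme flank wells where PI5P4Kalpha converts substrate using 5 microM ATP (final). Incubation lasts 60 minutes at room temperature; ADP formed is read by ADP-Glo luminescence.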
POLI inh = blocks human DNA polymerase iota activity; Pol iota fluorescent replication assay, 10 min; actives 1% (n = 390,000); Potency, µM (highest dose often 115 µM), without a hit: at the top dose activity, negative = inhibition, most hits filed as inhibitors; further: potency means the concentration at half of the fitted maximal effect
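Pol iota at 10 nM preincubated 15 min with compounds at room temperature; reaction started with fluorescent substrate, 50 nM final. Fluorescence read kinetically at 0 and 10 min; buffer-only wells as negative control.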
Pol beta inh = inhibitors of human DNA polymerase beta | P06746 | Pol beta primer extension/strand displacement, fluorescence kinetic | Potency, µM (series often up to 114 µM), inactives show top-dose activity change, negative = inhibition, hits mostly inhibitors | actives 1.3% (n = 340,000) | AID 485314; further: potency means the concentration at half of the fitted maximal effect; on the % scale 0 is the no-effect control and ±100 the full control effect
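Preincubation: enzyme (10 nM) with compound, 15 min, RT. Reaction: substrate added to 50 nM final. Reads: 0 and 10 min. Analysis: normalized, Hill fit.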
WRN inhibitor = blocks human WRN helicase; Q14191; WRN helicase unwinding, fluorescent forked duplex, kinetic; Potency, µM (highest dose often 114 µM), without a hit: at the highest dose activity change, negative = inhibition, most hits filed as inhibitors; actives 0.46% (n = 360,000); further: potency means the concentration at half of the fitted maximal effect; on the % scale 0 is the no-effect control and ±100 the full control effect; nearly all actives have a fitted effect of over 55% in size
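Kinetic fluorescence helicase assay: unwinding of a quenched forked DNA duplex (100 nM final) with 2 mM ATP final raises red fluorescence (525/598 nm). Compounds sat 15 min at room temperature with 20 nM WRN beforehand.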
POLK inh = inhibitors of human DNA polymerase kappa. Q9UBT6. actives 0.53% (n = 400,000). Potency, µM (highest dose often 107 µM), without a hit: top-dose activity, negative = inhibition, usual class: inhibitors. AID 588579. purified Pol kappa, fluorescent DNA synthesis assay, 10 min; further: potency means the concentration at half of the fitted maximal effect; on the % scale 0 is the no-effect control and ±100 the full control effect
Target sequence (Q9UBT6 whole entry, looked up): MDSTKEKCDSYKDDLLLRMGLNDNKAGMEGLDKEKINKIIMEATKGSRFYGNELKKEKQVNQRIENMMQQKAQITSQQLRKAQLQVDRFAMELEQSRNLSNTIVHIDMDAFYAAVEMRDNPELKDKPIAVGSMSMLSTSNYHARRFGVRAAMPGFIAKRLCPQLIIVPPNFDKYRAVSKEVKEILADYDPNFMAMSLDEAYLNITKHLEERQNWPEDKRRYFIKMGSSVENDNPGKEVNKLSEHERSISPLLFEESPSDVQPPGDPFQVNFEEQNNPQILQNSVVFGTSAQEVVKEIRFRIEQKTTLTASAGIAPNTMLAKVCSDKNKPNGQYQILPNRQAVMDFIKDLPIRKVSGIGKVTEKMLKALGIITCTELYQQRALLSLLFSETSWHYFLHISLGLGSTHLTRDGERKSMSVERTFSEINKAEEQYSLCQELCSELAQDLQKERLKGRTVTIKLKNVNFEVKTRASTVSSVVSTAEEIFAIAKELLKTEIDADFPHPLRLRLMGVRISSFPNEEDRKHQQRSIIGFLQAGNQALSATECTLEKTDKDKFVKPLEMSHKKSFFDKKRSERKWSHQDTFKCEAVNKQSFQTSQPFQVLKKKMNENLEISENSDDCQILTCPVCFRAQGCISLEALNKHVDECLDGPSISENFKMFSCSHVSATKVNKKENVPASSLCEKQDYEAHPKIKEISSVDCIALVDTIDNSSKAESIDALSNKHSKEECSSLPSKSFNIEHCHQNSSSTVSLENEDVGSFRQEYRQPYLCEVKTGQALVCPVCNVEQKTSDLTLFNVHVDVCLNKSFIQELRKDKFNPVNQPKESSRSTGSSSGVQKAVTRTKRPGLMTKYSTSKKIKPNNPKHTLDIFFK
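Inhibition of 10 nM Pol kappa is measured by a fluorescent read-out at 0 and 10 min following addition of 50 nM substrate (final), with a 15-min room-temperature compound preincubation.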
Numbers without * were called inactive; ? = inconclusive; nt = no result shown; [ ] = dose if it differs, or a comment. Unless noted, the call rests on the fitted dose curve; in most records, active means well fitted curve in the direction sought with a large enough effect; inconclusive means small, poorly fitted or top-dose-only effect, or another doubt; inactive means no such curve, though single readings can be large; an effect the other way counts as inactive or inconclusive.

SMILES	Pol eta inh	PI5P4K alpha inh	POLI inh	Pol beta inh	WRN inhibitor	POLK inh
CCN(CC)CCCNc1nc2ccccc2c2nc(-c3ccncc3)nn12	20.2%	1.6	?	35.5µM*	-1.7%[11.6 µM]	?
Nc1cccc2[nH]c(C(F)(F)F)nc12	79.4µM*	?	39.8µM*	?	-97.5%	?
COCCNc1nc(NCc2ccccc2OC)c2sccc2n1	nt	1.6	nt	nt	-1.5%	nt
Cn1c(=O)n(CC(=O)NCC2CCCO2)c(=O)c2c3c(sc21)COC(C)(C)C3 (centres undefined)	-17.5%	-1.0	40.0%	-2.4%	-5.4%	0.5%
CC(C)CCn1c(SCC(=O)N2CC(=O)Nc3ccccc32)nc2scc(-c3cccs3)c2c1=O	?	-67.0*	?	22.4µM*	-11.6%	?
COc1cc(C2SCC(=O)N2Cc2ccccc2)ccc1O (centres undefined)	-1.3%	3.7	-17.2%	34.3%	-3.3%	-7.6%
O=C(CN1C(=O)c2ccccc2S1(=O)=O)NCCSCc1ccco1	-1.4%	nt	100µM*	5.3%	-10.4%[57.1 µM]	-24.9%
CC1=NN(c2ccccc2)C(=O)/C1=C/c1ccc(Cl)cc1	-1.6%	-3.7	?	-28.9%	2.6%[11.6 µM]	2.2%
CN1C=CC(=C[N+](=O)[O-])N(C)C1=O	nt	-0.1	nt	nt	9.5%[57.1 µM]	nt
S=c1[nH]nc(-c2ccc(Cl)cc2)n1-c1ccc(Cl)cc1	-8.0%	-0.5	108.2%	23.0%	-11.2%	-6.9%
COC(=O)c1sc(N)c(C(=O)OC)c1COC(=O)CCNS(=O)(=O)c1ccc(C)cc1	?	-6.3	89.1µM*	9.6%	-12.0%[57.1 µM]	-9.4%
Cc1ccc(/C=N/n2c(-c3ccccn3)n[nH]c2=S)o1	-10.8%	-6.9	50.1µM*	-25.6%	-7.3%	-25.3%
COc1cccc(-c2nc3c(c(SCC(=O)N4CCOCC4)n2)Cc2c(CO)cnc(C)c2O3)c1	-13.7%	-1.5	79.4µM*	-9.4%	-25.5%	-37.7%
COC(=O)C1=C(c2ccccc2)c2ccccc2S(=O)(=O)N1CC(=O)Nc1ccc(F)c(F)c1	-17.8%	nt	4.5%	-12.0%	nt	-0.4%
CCc1ccc2oc(C(=O)NCC(c3ccc(Cl)cc3)N3CCOCC3)c(C)c2c1 (centres undefined)	-21.9%	nt	14.8%	1.7%	nt	-4.6%
CN(C)c1ccc(CNC(=O)c2ccc3nc(Cc4ccccc4)oc3c2)cc1	-11.5%	nt	28.2µM*	0.2%	nt	-12.5%[60.1 µM]
CC(=O)c1ccc(S(=O)(=O)Nc2ccc(C(=O)N(C)CC(=O)Nc3cccc(C)c3C)cc2)cc1	31.6µM*	?	?	nt	5.0%[11.6 µM]	?
O=C(O)/C=C/c1ccc(S(=O)(=O)NCc2ccco2)cc1	35.5µM*	5.9	-21.7%	-29.2%	-4.6%[11.6 µM]	-23.1%
CCOc1cc(/C=C2\C(=N)N3N=C(CC)SC3=NC2=O)ccc1OCCOc1ccc(NC(C)=O)cc1	-17.0%	-0.1	28.5%	50.1µM*	-1.9%	-9.4%[60.1 µM]
CCN(CC)S(=O)(=O)c1ccc(N2CCOCC2)c(NC(=O)c2cccc3ccccc23)c1	-9.0%	-1.5	70.9%	11.7%	-8.7%	-13.5%
CN(C)C=Nc1ncc2c3ccccc3n(CCN(C)C)c2c1C#N	-7.6%	2.2	-21.1%	?	0.1%	?
CCOc1cc(/C=C2\C(=O)N(c3cccc(C(=O)O)c3)N=C2C(F)(F)F)ccc1OCC(=O)Nc1ccccc1OC	nt	nt	nt	20µM*	nt	nt
C/C(=N\Nc1nc(-c2cc(C)ccc2C)cs1)c1cc2ccccc2oc1=O	-4.5%	-4.6	10.2%	50.1µM*	-33.4%	-23.6%
CCOC(=O)C1CCN(C(=O)Nc2ccc3nc(-c4ccco4)c(-c4ccco4)nc3c2)CC1	2.82µM*	-70.2*	2.82µM*	1.58µM*	35.5µM*	15.8µM*
Cc1cc(N2C(=O)C=CC2=O)c([N+](=O)[O-])cc1C	-13.8%	-56.4*	-24.1%	-0.4%	-10.2%	-6.2%
SMILES	Pol eta inh	PI5P4K alpha inh	POLI inh	Pol beta inh	WRN inhibitor	POLK inh
COc1cc(/C=N/NC(=O)CCn2c3ccccc3c3ccccc32)ccc1O	1.4%	nt	-12.3%	?	-25.2%	-6.9%
CC(=O)N=C1C=CC(=CN(O)C(C)(C)Cc2ccccc2)C=C1	-11.4%	-1.5	5.0%	nt	-3.6%	-12.0%
CC(C)c1ccc(NC(=O)C[n+]2ccn(C3=C([O-])c4ccccc4C3=O)c2)cc1	79.4µM*	-8.3	?	?	-28.2%	-43.6%
Cc1cccc2c1-c1sc(C(=O)NCCc3ccc(Cl)cc3)cc1CO2	-15.5%	nt	?	8.91µM*	nt	-33.8%
CC(C)C(=O)NC(c1cccs1)c1cc([N+](=O)[O-])c2cccnc2c1O (centres undefined)	?	-83.6*	32.7%	-0.7%	-14.4%	-8.8%
O=c1[nH]c2cc3c(cc2cc1CN(Cc1ccco1)C(=S)NCCCN1CCOCC1)OCCO3	-18.0%	1.0	12.1%	-0.4%	2.6%	-2.2%
COc1cccc(OC)c1-c1cc(CCCc2cc(-c3c(OC)cccc3OC)nc3ccccc23)c2ccccc2n1	nt	nt	?	nt	nt	2.0%
COc1ccc(C(=O)COC(=O)CCN2C(=O)C3CC=CCC3C2=O)c(OC)c1 (centres undefined)	?	?	39.8µM*	nt	4.2%[11.6 µM]	-11.7%
CCCCNC(=O)C(CC)Sc1nc2ccccc2c(=O)n1CCc1ccc(OC)c(OC)c1 (centres undefined)	-2.7%	nt	6.5%	16.0%	nt	-6.6%[60.1 µM]
O=C1CC(c2ccc3c(c2)OCO3)c2cc(O)ccc2O1 (centres undefined)	nt	nt	nt	nt	nt	31.6µM*
CCOC1=C2[C@H](c3ccccc3Cl)N(S(=O)(=O)c3ccc(C)cc3)C[C@H]2C(C#N)(C#N)C(C#N)(C#N)C1	nt	-62.3*	nt	nt	-14.3%	nt
N#Cc1cccc(NC(=O)N2CC[C@@]3(CCCN(C(=O)c4cnccn4)C3)C2)c1	nt	nt	nt	nt	nt	-15.1%[60.1 µM]
Cc1ccc2[nH]c3ccccc3c(=O)c2c1	-8.3%	4.9	111.9%	?	-23.7%	-17.4%
O=C(Nc1ccc2c(c1)N(C1CCCC1)C(=O)c1ccccc1S2)c1ccc(F)cc1	0.0%	nt	-16.0%	-1.1%	nt	-11.5%[60.1 µM]
COc1cc(OC)cc(C(=O)NCc2ccc(-n3cccc3)cc2)c1	-17.3%	-7.3	-24.0%	2.6%	-1.1%	-4.0%
O=C(O)c1ccc(Nc2nc(-c3ccc([N+](=O)[O-])cc3)nc3ccccc23)cc1	?	0.3	?	56.2µM*	-8.7%[11.6 µM]	-12.1%
Cc1ccc(C(=O)N2CCN(c3ccc([N+](=O)[O-])cc3)CC2)o1	-19.7%	0.3	5.6%	89.1µM*	5.2%	-4.3%
O=C(NCc1ccc(F)cc1)c1cc(C2CCCCN2C(=O)c2ccc(Cl)cc2)on1 (centres undefined)	nt	6.0	nt	nt	-10.1%	nt
COc1ccccc1C(=O)COC(=O)c1cc(=O)[nH]c2ccccc12	-3.6%	4.5	36.3%	nt	3.1%	-3.6%
COc1ccc(OC)c2c1C(=O)C(Cl)=C(Cl)C2=O	-16.0%	-101.8*	69.0%	24.9%	-29.9%[11.6 µM]	-5.3%
COc1ccc(CCn2c(=S)[nH]c3cc(C(=O)NCc4ccco4)ccc3c2=O)cc1OC	?	-26.6	3.3%	22.4µM*	-16.1%	-12.4%
